HP1b binding inh – inhibitors of HP1-beta chromodomain binding to methylated histone tails | actives 0.56% (n = 390,000) | AlphaScreen HP1-beta / biotin-H3K9me3 peptide binding | Potency, µM (top dose mostly 114 µM), for inactives: top-dose activity change, negative = inhibition, most hits filed as inhibitors | P83916; also: potency is read from the fitted curve at half-maximal effect; nearly all actives have a fitted effect of over 70% in size
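AlphaScreen: HP1-beta (50 nM) preformed 30 min with biotin-H3(1-18)K9me3 peptide (50 nM) in PBS pH 7.4, 0.01% Tween-20. Compound added for 30 min at RT, then streptavidin donor/nickel chelate acceptor beads (10 ug/mL) for 30 min.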
CtBP-E1A inh – blocks the CtBP interaction with E1A; AlphaScreen GST-E1A/His-CtBP binding, 1536-well; active compounds read low; activity change, % (concentration not given with the values); actives 0.49% (n = 340,000); AID 651724; in the data active = activity change below about -65%; inconclusive = mostly about -30% to -63%; also: % is scaled to controls: 0 for no effect and ±100 for the full control effect
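Homogeneous bead-based format: GST-tagged E1A captured on glutathione donor beads, His-tagged CtBP on nickel acceptor beads; compounds precede bead addition by 2 h at 37 °C.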
Six1-Eya2 inh – blocks human Six1 binding to Eya2; Q15475+O00167; AlphaScreen GST-Six1/His-Eya2 binding, biochemical; active compounds read low; activity change, % (no concentration beside the values); actives 0.56% (n = 360,000); in the data active = activity change below about -65%; inconclusive = mostly about -30% to -63%; also: % is scaled to controls: 0 for no effect and ±100 for the full control effect
Target sequence (O00167 whole entry, looked up): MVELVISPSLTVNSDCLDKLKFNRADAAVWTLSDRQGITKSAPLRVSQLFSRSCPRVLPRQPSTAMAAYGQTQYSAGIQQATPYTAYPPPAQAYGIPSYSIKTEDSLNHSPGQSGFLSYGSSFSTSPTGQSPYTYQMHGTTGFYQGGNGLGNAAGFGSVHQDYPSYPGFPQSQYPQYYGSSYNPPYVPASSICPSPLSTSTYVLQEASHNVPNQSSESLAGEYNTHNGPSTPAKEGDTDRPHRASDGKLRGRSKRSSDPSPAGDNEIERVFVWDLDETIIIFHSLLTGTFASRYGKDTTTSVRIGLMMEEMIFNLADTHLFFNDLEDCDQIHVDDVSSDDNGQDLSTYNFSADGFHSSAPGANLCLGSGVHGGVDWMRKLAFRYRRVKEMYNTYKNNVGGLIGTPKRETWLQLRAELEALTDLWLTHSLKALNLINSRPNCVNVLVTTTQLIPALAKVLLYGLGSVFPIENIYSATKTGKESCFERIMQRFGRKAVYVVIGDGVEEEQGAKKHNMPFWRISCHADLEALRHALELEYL
Target sequence (Q15475 whole entry, looked up): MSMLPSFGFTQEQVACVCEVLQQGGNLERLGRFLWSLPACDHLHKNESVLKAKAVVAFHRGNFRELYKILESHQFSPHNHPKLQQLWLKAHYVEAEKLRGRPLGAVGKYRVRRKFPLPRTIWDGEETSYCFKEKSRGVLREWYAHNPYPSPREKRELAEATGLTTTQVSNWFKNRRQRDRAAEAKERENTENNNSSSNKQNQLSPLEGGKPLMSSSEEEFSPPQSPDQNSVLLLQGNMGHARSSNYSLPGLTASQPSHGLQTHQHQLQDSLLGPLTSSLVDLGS
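AlphaScreen with GST-Six1 and His-Eya2 (5X mix: 250 nM and 500 nM), glutathione donor and nickel acceptor beads; buffer 50 mM Tris pH 8.0, 300 mM NaCl, 1 mM TCEP; 1 h at 37 C in the dark.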
BAZ2B inh – blocks human BAZ2B | Q9UIF8 | AlphaScreen BAZ2B-H3K14Ac peptide displacement | Potency, µM (top dose mostly 114 µM), inactives show top-dose activity change, negative = inhibition, usual class: inhibitors | actives 4.4% (n = 360,000) | AID 504333; also: potency is read from the fitted curve at half-maximal effect; % is scaled to controls: 0 for no effect and ±100 for the full control effect; nearly all actives have a fitted effect of over 60% in size
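Compounds, titrated to a top concentration of 110 uM, were incubated 30 min at room temperature with preformed BAZ2B/acetyl-K14 H3 peptide complex (50 nM each). Proximity signal was measured by AlphaScreen after 20 min with beads.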
JMJD2A Tudor – blocks the human JMJD2A Tudor domain. O75164. AlphaScreen JMJD2A-Tudor / H3K4me3 peptide binding. Potency, µM (top dose mostly 114 µM), for the others: at the highest dose activity change, negative = inhibition, hits mostly inhibitors. actives 4.4% (n = 390,000). AID 504339; also: potency is read from the fitted curve at half-maximal effect; % is scaled to controls: 0 for no effect and ±100 for the full control effect; nearly all actives have a fitted effect of over 50% in size
G9a inh – G9a (human) methyltransferase inhibition | Potency, µM (highest dose often 102 µM), for the others: top-dose activity, negative = inhibition, most hits filed as inhibitors | Q96KQ7 | G9a H3K9 monomethylation, AlphaScreen, 2 h | actives 8.8% (n = 350,000); also: potency is read from the fitted curve at half-maximal effect; % is scaled to controls: 0 for no effect and ±100 for the full control effect; nearly all actives have a fitted effect of over 75% in size
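G9a (20 nM) was preincubated 15 min with compound, then reacted 2 h at room temperature with 500 nM biotin-H3K9 peptide and 20 µM SAM. Monomethyl-H3K9 detected by AlphaScreen using anti-H3K9me1 antibody.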
Active calls of the source: *; [ ] = dose if it differs, or a comment. In the library only some 10% were active in any assay of this set; here they are far more common. Unless noted, calls follow the shape of the dose curve; as a rule, active = well fitted inhibition curve with a large enough effect; inconclusive = small, poorly fitted or top-dose-only effect; inactive = no such curve, though single readings can be large or run the other way.

`COc1cccc(CNC(=O)Cn2cc3c(n2)-c2c(oc(C(=O)N4CCOCC4)c2C)CC3)c1` gave HP1b binding inh 47%, BAZ2B inh -21%, JMJD2A Tudor 4% and G9a inh -4%[59 µM].
COc1ccc(NS(=O)(=O)c2ccc(OC)c(N(C)S(=O)(=O)c3ccc(Cl)cc3)c2)cc1 was read as HP1b binding inh -17%, CtBP-E1A inh -4, Six1-Eya2 inh -18, BAZ2B inh -38%, JMJD2A Tudor -26% and G9a inh 50µM*.
For O=C1c2cccc(NCCNCCO)c2C(=O)c2cccc(NCCNCCO)c21 the results were HP1b binding inh inconclusive, CtBP-E1A inh -7, Six1-Eya2 inh -71* and JMJD2A Tudor 35µM*.
For C1CCc2nc3c(nc2C1)CCCC3 the results were HP1b binding inh 35%, CtBP-E1A inh -18, Six1-Eya2 inh 2, BAZ2B inh 0% and JMJD2A Tudor -11%.
Screening CCc1ccc(NC(=O)c2cc(CN3CCOCC3)on2)cc1 returned HP1b binding inh 48%, BAZ2B inh -1%, JMJD2A Tudor -7% and G9a inh 6%[59 µM].
For Cc1ccc(Nc2n[nH]c(=S)s2)cc1C the results were CtBP-E1A inh 3 and Six1-Eya2 inh -10.
For Cc1[nH]c2ccccc2c1C(C[N+](=O)[O-])c1ccco1 (centres undefined) the results were HP1b binding inh -8%, CtBP-E1A inh -8, Six1-Eya2 inh -16, BAZ2B inh inconclusive, JMJD2A Tudor inconclusive and G9a inh 50µM*.
COc1cc(Cl)c(C)cc1NC(=O)C1CCN(c2nc3ccccc3n3cccc23)CC1 was read as HP1b binding inh 14%, BAZ2B inh -29%, JMJD2A Tudor -32% and G9a inh inconclusive.
For Cc1cccc(N2C(=O)CC(SC(=Nc3ccccc3)Nc3ccccc3)C2=O)c1 (centres undefined) the results were HP1b binding inh 30%, CtBP-E1A inh -1, Six1-Eya2 inh -7, BAZ2B inh 10%, JMJD2A Tudor -23% and G9a inh 9%[59 µM].
Cc1ccc(CNC(=S)Nc2cc(C(=O)O)ccc2C)cc1 was read as HP1b binding inh 0%, CtBP-E1A inh 3, Six1-Eya2 inh 6, BAZ2B inh 11%, JMJD2A Tudor -11% and G9a inh -33%.
Screening CC(=O)Oc1c(/C=C(\C#N)C(N)=O)[nH]c2ccccc12 returned HP1b binding inh 5%, Six1-Eya2 inh -21, BAZ2B inh -36%, JMJD2A Tudor -17% and G9a inh 11µM*.
For COc1cc(OC)c(OC)cc1/C=C1\Oc2cc(OS(C)(=O)=O)ccc2C1=O the results were HP1b binding inh -4%, CtBP-E1A inh -11, Six1-Eya2 inh -25, BAZ2B inh -35%, JMJD2A Tudor inconclusive and G9a inh 40µM*.
`CCOC(=O)c1ccc(NC(=O)CSc2nccn2-c2cc(C)cc(C)c2)cc1` gave HP1b binding inh 4%[57 µM], BAZ2B inh -14%, JMJD2A Tudor -16% and G9a inh -33%[59 µM].
O=c1[nH]cnc2c1sc1nc3c(c(-c4ccc(Cl)cc4)c12)CCC3 was read as HP1b binding inh 24%, CtBP-E1A inh -71*, Six1-Eya2 inh inconclusive, BAZ2B inh 1%, JMJD2A Tudor 1% and G9a inh -4%[59 µM].
For Cc1cc(=O)n2nc(N3CCC(C(=O)Nc4ccc(C)c(Cl)c4)CC3)sc2n1 the results were HP1b binding inh 16%, BAZ2B inh 1%, JMJD2A Tudor -9% and G9a inh 9%[59 µM].
CCc1nnc2n1N=C(c1ccc([N+](=O)[O-])cc1)CS2 was read as HP1b binding inh 37%, CtBP-E1A inh 0, Six1-Eya2 inh 1, BAZ2B inh -5%, JMJD2A Tudor -5% and G9a inh 35µM*.
For CCN(CCCNC(=O)c1nn(-c2ccc(C)cc2)c(=O)c2c1c1ccccc1n2C)c1ccccc1 the results were HP1b binding inh 39%, JMJD2A Tudor -9% and G9a inh -4%[59 µM].
Screening COc1ccc(-n2c(=O)c3sc4ccccc4c3n(CC(=O)N3CCCC3)c2=O)cc1 returned HP1b binding inh 47%, BAZ2B inh 4%, JMJD2A Tudor -4% and G9a inh 32%[59 µM].
For COc1cc(C(CCN2CCCCC2)c2c(OC)cc(OC)c3c(-c4ccccc4)cc(=O)oc23)cc(OC)c1OC (centres undefined) the results were HP1b binding inh 10%, CtBP-E1A inh -26, Six1-Eya2 inh inconclusive, BAZ2B inh -27%, JMJD2A Tudor inconclusive and G9a inh 7%[59 µM].
`COc1cccc(C2C(C(=O)Nc3ccc(C)cc3C)=C(C)Nc3c(C(=O)Nc4cccc(C)c4)cnn32)c1OC` (centres undefined) gave HP1b binding inh 25%, BAZ2B inh -2%[57.1 µM], JMJD2A Tudor -10% and G9a inh -3%[59 µM].
`CCCCC(CC)C(=O)Nc1ccc(C)c(O)c1` (centres undefined) gave HP1b binding inh -13%, CtBP-E1A inh -25, Six1-Eya2 inh 1, BAZ2B inh -5% and JMJD2A Tudor 50µM*.
Screening O=C1Nc2ccccc2C1=O returned HP1b binding inh 1%, CtBP-E1A inh 1, Six1-Eya2 inh 7 and JMJD2A Tudor -13%.
For N/N=C(\Cc1cscn1)c1ccc(O)cc1O the results were HP1b binding inh 36%, CtBP-E1A inh -5, Six1-Eya2 inh -6, BAZ2B inh -14%, JMJD2A Tudor -14% and G9a inh 10µM*.
CCc1cc2c(cc3c(=O)n(CCCC(=O)NCc4ccccc4Cl)nc(CC)n32)s1 was read as HP1b binding inh 24%, BAZ2B inh 0%, JMJD2A Tudor -5% and G9a inh -20%[59 µM].
O=C(CC1=NC2(CCCC2)Cc2ccccc21)N1CCOCC1 was read as HP1b binding inh -2%, CtBP-E1A inh 2, Six1-Eya2 inh -3, BAZ2B inh 50µM*, JMJD2A Tudor inconclusive and G9a inh inconclusive.
`CCOC(=O)c1c(C)[nH]c(CCC(=O)Nc2cc(Cl)ccc2OC)c1C` gave HP1b binding inh 14%[57 µM], BAZ2B inh -11%, JMJD2A Tudor -15% and G9a inh -37%[59 µM].
Screening CCn1c(SCC(=O)N/N=C/C=C\c2ccco2)nc2ccccc21 returned HP1b binding inh -11%, CtBP-E1A inh -13, Six1-Eya2 inh -15, BAZ2B inh 45µM*, JMJD2A Tudor inconclusive and G9a inh 16µM*.

From PubChem
